# Data published in PubChem BioAssay (EPA / NIEHS).
# Records with an inconclusive call do not appear. More than one record can exist for a structure, and the calls need not agree. Calls of active or inactive are those of the source. The calls were made as follows, unless noted: active = hit-call score of the fitted dose curve at least 0.9, where 1 is the maximum; inconclusive = response in the unintended direction; inactive = score below 0.9.
# Legend:
# [1] = target: human Peroxisome Proliferator-activated Receptor delta (PPARd), PPARD (gene 5467) (UniProt Q03181); assay: ATG_PPARd_TRANS: Attagene TRANS-FACTORIAL HepG2 Assay for human Peroxisome Proliferator-activated Receptor delta (PPARd) (AID 2283002)
# human Peroxisome Proliferator-activated Receptor delta (PPARd), PPARD (gene 5467), sequence (Q03181 whole entry, looked up, the tested form may be a part): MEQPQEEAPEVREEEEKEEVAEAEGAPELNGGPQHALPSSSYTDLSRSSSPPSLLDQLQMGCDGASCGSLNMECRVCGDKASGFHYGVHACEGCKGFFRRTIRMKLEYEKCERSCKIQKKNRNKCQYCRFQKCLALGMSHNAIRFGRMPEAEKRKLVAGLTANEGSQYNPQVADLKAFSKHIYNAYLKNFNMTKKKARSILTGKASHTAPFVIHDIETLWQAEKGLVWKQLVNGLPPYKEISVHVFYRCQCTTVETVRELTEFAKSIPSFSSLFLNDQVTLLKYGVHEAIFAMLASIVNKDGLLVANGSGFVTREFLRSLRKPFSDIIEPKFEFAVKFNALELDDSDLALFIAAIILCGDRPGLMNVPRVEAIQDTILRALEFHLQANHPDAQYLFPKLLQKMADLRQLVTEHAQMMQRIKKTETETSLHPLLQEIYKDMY
# Method in brief: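 Measured quantity: GAL4-UAS reporter transcript induction in HepG2 after 24 h chemical dosing, with NR-Gal4 chimeras supplied by transient transfection. Detection by RT-PCR and capillary electrophoresis; upward fit against DMSO.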
# [2] = read-out: Intercellular Adhesion Molecule 1 (ICAM1), ICAM1 (gene 3383); assay: BSK_3C_ICAM1: BioMAP Diversity Plus: 3C Assay for Intercellular Adhesion Molecule 1 (ICAM1) Biomarker Activity (AID 2283003; active = hit-call score of the fitted dose curve at least 0.9, where 1 is the maximum; inactive = score below 0.9); settings: primary human endothelial cells (HUVEC); actives raise or lower the signal
# Method in brief: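 ELISA readout of ICAM1 in human umbilical vein endothelial cells in the 3C system, taken 24 h post-dose. Gain or loss of signal versus DMSO was fitted in both directions, with SRB total-protein staining run in parallel.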
# [3] = BSK_3C_Proliferation: Cell Proliferation Assessment in the BioMAP Diversity Plus: 3C Assay (AID 2283006; active = hit-call score of the fitted dose curve at least 0.9, where 1 is the maximum; inactive = score below 0.9;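 as to AC50: potency may reflect either rise or fall in cell number versus DMSO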); settings: primary human endothelial cells (HUVEC)
# Method in brief: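 Proliferation as total protein: sulforhodamine B (0.1%) stain of TCA-fixed subconfluent human umbilical vein endothelial cells, absorbance 560 nm, 48 h after dosing. Activity fitted in both directions against DMSO baseline.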
# [4] = target: human RAR-related Orphan Receptor beta (RORb), RORB (gene 6096) (UniProt Q92753); assay: ATG_RORb_TRANS: Attagene TRANS-FACTORIAL HepG2 Assay for human RAR-related Orphan Receptor beta (RORb) (AID 2283010)
# human RAR-related Orphan Receptor beta (RORb), RORB (gene 6096), sequence (Q92753 whole entry, looked up, the tested form may be a part): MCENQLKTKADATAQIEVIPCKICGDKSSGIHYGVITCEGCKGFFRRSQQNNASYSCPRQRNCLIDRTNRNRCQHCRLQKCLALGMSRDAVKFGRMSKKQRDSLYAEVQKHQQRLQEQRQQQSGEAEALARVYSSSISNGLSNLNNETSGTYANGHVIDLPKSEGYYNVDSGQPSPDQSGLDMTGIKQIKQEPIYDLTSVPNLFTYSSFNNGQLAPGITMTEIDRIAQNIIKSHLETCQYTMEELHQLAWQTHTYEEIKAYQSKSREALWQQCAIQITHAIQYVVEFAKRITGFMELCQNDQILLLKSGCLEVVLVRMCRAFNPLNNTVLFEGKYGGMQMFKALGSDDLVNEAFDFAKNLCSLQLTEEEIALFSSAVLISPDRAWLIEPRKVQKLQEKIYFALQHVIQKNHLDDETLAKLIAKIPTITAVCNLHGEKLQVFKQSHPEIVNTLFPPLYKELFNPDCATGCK
# Method in brief: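 Read-out is reporter mRNA induction, quantified by RT-PCR with fluorescent capillary electrophoresis, 24 h post-dose in transiently transfected HepG2 expressing exogenous NR-Gal4 chimera. Activity fitted upward versus DMSO.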
# [5] = target: human Peroxisome Proliferator-activated Receptor alpha (PPARa), PPARA (gene 5465) (UniProt Q07869); assay: ATG_PPARa_TRANS: Attagene TRANS-FACTORIAL HepG2 Assay for human Peroxisome Proliferator-activated Receptor alpha (PPARa) (AID 2283001)
# human Peroxisome Proliferator-activated Receptor alpha (PPARa), PPARA (gene 5465), sequence (Q07869 whole entry, looked up): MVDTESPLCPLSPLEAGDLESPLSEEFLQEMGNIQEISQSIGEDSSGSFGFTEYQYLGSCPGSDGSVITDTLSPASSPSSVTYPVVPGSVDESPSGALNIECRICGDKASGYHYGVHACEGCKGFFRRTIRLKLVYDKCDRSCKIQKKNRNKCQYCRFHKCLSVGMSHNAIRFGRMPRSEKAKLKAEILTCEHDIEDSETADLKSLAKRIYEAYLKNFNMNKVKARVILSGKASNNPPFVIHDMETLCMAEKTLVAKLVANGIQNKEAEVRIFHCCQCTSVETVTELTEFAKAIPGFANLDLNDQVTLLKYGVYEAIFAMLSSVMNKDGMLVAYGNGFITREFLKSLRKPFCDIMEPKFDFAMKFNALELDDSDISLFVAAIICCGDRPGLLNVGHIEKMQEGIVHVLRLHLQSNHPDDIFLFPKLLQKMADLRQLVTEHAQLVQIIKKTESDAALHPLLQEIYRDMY
# Method in brief: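 Cells (HepG2) are transfected with multiple reporter transcription units, exposed to chemical for 24 h, then total RNA is reverse-transcribed and amplified. Labelled products are quantified by capillary electrophoresis; induction is referenced to DMSO.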
# [6] = target: human Retinoic Acid Receptor beta (RARb), RARB (gene 5915) (UniProt P10826); assay: ATG_RARb_TRANS: Attagene TRANS-FACTORIAL HepG2 Assay for human Retinoic Acid Receptor beta (AID 2283004)
# human Retinoic Acid Receptor beta (RARb), RARB (gene 5915), sequence (P10826 whole entry, looked up, the tested form may be a part): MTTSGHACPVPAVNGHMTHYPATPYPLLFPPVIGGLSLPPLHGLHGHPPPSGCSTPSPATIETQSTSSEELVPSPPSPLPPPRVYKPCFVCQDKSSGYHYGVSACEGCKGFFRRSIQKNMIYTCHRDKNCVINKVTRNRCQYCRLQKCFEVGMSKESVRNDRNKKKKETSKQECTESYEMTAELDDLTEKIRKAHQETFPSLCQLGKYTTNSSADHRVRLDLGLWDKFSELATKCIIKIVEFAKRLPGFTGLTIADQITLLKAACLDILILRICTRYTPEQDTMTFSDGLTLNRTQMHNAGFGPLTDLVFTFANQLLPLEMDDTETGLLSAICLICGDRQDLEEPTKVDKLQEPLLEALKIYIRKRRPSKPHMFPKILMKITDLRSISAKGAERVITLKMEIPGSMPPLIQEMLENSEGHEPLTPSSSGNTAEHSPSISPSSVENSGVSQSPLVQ
# Method in brief: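 Fluorescent capillary-electrophoresis detection of GAL4-UAS reporter mRNA defines the endpoint, with induction over DMSO-treated wells scored as activity. Transiently transfected human hepatoma HepG2 cells expressing exogenous NR–Gal4 proteins are exposed to test chemicals for 24 h.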
# [7] = target: Peroxisome proliferator-activated receptor gamma (Homo sapiens) (UniProt P37231); assay: ATG_PPARg_TRANS: Attagene TRANS-FACTORIAL HepG2 Assay for human Peroxisome Proliferator-activated Receptor-gamma (PPARg) (AID 2283007)
# Peroxisome proliferator-activated receptor gamma (Homo sapiens), sequence (P37231 whole entry, looked up): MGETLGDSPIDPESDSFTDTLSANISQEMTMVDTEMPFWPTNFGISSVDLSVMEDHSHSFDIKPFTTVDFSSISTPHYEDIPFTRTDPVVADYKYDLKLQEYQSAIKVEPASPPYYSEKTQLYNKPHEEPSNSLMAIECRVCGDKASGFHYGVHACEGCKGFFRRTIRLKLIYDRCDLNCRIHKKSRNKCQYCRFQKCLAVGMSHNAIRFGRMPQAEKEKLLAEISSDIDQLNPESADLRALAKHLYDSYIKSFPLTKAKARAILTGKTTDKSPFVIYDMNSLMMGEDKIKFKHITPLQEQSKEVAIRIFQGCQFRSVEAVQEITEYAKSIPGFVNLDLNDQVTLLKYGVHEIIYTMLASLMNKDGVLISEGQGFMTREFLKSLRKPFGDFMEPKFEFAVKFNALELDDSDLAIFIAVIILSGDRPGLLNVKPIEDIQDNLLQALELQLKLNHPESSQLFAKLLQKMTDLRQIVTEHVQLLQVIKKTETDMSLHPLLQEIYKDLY
# Method in brief: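 Human hepatoma HepG2, transient MRTU transfection, 24 h treatment. mRNA reporter signal by RT-PCR plus capillary electrophoresis, fluorescence detection; fitted for increase over DMSO negative control.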
# [8] = target: Nuclear receptor subfamily 1 group I member 2 (Homo sapiens) (UniProt O75469); assay: ATG_PXR_TRANS: Attagene TRANS-FACTORIAL HepG2 Assay for human Pregnane X Receptor (PXR) (AID 2283008)
# Nuclear receptor subfamily 1 group I member 2 (Homo sapiens), sequence (O75469 whole entry, looked up, the tested form may be a part): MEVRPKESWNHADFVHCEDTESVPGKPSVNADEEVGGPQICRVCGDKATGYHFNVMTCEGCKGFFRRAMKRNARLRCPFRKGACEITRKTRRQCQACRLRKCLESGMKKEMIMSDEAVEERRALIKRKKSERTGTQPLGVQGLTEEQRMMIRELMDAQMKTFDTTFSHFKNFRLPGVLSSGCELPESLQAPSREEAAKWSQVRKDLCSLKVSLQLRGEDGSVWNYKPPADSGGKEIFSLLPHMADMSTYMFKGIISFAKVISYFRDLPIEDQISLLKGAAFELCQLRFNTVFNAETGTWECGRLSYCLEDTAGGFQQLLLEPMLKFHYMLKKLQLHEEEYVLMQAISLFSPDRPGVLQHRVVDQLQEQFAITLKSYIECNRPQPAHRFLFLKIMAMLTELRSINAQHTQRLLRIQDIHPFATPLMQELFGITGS
# Method in brief: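 HepG2 transfected (FuGene 6) with GAL4-UAS reporter units + PXR-Gal4 chimera; dosed 24 h. Total RNA → oligo(dT) RT → PCR → 6-FAM primer extension → HpaI cut → CE. Gain-of-signal vs DMSO.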
# [9] = target: Retinoic acid receptor alpha (Homo sapiens) (UniProt P10276); assay: ATG_RARa_TRANS: Attagene TRANS-FACTORIAL HepG2 Assay for human Retinoic Acid Receptor alpha (RARa) (AID 2283005)
# Retinoic acid receptor alpha (Homo sapiens), sequence (P10276 whole entry, looked up, the tested form may be a part): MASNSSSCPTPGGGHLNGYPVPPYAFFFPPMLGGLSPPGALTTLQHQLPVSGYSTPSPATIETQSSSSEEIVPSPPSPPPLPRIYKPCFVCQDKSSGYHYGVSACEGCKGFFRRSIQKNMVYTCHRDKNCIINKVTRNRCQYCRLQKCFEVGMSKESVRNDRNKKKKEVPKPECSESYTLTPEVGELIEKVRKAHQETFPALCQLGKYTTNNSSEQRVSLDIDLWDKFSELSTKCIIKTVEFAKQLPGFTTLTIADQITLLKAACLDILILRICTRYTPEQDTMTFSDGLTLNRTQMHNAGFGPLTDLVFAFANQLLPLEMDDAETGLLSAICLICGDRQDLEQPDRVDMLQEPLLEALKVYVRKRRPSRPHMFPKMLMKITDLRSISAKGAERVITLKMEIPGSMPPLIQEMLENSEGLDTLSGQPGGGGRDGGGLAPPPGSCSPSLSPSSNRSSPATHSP
# Method in brief: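 HepG2 cells transiently transfected with multiple reporter units expressing chimeric RARα-GAL4 fusion, with GAL4-UAS-driven reporters. After 24 h compound exposure, reporter mRNA induction quantified by RT-PCR and capillary electrophoresis with fluorescent labeling; gain-of-signal fitted relative to DMSO control.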
# [10] = target: human Retinoic Acid Receptor gamma (RARg), RARG (gene 5916) (UniProt P13631); assay: ATG_RARg_TRANS: Attagene TRANS-FACTORIAL HepG2 Assay for human Retinoic Acid Receptor gamma (RARg) (AID 2283009)
# human Retinoic Acid Receptor gamma (RARg), RARG (gene 5916), sequence (P13631 whole entry, looked up, the tested form may be a part): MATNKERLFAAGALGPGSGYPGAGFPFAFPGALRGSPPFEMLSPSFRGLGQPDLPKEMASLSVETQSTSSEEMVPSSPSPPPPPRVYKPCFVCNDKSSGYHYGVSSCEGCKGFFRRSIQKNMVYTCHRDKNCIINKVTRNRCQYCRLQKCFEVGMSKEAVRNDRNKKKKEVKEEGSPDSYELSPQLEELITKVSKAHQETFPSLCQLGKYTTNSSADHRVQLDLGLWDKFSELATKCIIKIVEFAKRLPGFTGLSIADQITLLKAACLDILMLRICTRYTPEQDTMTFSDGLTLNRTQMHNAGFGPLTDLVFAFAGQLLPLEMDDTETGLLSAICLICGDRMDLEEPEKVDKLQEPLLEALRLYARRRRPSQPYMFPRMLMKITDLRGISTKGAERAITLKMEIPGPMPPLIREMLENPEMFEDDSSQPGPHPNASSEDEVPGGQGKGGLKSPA
# Method in brief: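 Transactivation of exogenous RARg-Gal4 fusion measured as reporter transcript induction after 24 h in transfected HepG2 cells. RNA reverse-transcribed, amplified, fluorescently labeled and resolved by capillary electrophoresis; increase relative to DMSO.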
smiles,measurement,setting,value
CCCCCCC(C)OC(=O)COc1nc(F)c(Cl)c(N)c1Cl (configuration not stated),outcome,[1],inactive
same,AC50,[2],34.9 µM (active)
same,AC50,[3],13.6 µM (active)
same,outcome,[4],inactive
COC(=O)c1ccc(CNS(C)(=O)=O)cc1S(=O)(=O)NC(=O)Nc1nc(OC)cc(OC)n1,outcome,[5],inactive
same,outcome,[2],inactive
same,outcome,[6],inactive
same,outcome,[3],inactive
same,outcome,[7],inactive
same,outcome,[8],inactive
same,outcome,[4],inactive
CCCCCOC(=O)COc1cc(N2C(=O)C3=C(CCCC3)C2=O)c(F)cc1Cl,outcome,[5],inactive
same,outcome,[6],inactive
same,outcome,[9],inactive
same,AC50,[3],14.3 µM (active)
same,outcome,[7],inactive
same,outcome,[8],inactive
same,outcome,[4],inactive
CCCN(CCC)C(=O)SCC,outcome,[5],inactive
same,outcome,[3],inactive
same,outcome,[7],inactive
same,outcome,[4],inactive
CCOC(=O)C(C)Oc1ccc(Oc2cnc3cc(Cl)ccc3n2)cc1 (configuration not stated),outcome,[5],inactive
same,outcome,[3],inactive
same,outcome,[7],inactive
same,outcome,[10],inactive
same,outcome,[4],inactive
CCN(Cc1c(F)cccc1Cl)c1c([N+](=O)[O-])cc(C(F)(F)F)cc1[N+](=O)[O-],outcome,[1],inactive
same,outcome,[6],inactive
same,outcome,[9],inactive
same,AC50,[3],12.9 µM (active)
same,outcome,[7],inactive
same,outcome,[10],inactive
S=C(S)NCCNC(=S)S.[Mn+2].[S-]C([S-])=NCCN=C([S-])[S-].[Zn+2],outcome,[5],inactive
same,outcome,[3],inactive
same,outcome,[7],inactive
same,outcome,[4],inactive
